Data as given in PubChem BioAssay (NCI).
This is part of a sample that, as a whole, favours compounds with a hit. Of some 83,000 tested, about 20% had one in any assay.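 96-well plates, one dose, 48 hours. Percent growth reported; active if below 10.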 Values without a mark were called inactive. The source made the active and inactive calls.

What follows are compounds tested on HL-60(TB) leukemia (assay: NCI-60 one-dose screen, 48 h (100 = growth as untreated, 0 = no growth, -100 = all killed)). Conditions: 10 µM unless noted.

Compound | growth
COc1cc(C2CC(=O)Nc3c2c(C)nn3-c2nc3ccccc3[nH]2)cc(OC)c1OC (stereo not given) | 108%
Cc1sc2ncnc(Sc3nc4ccccc4[nH]3)c2c1C | -54.7% (active)
CC(=O)Nc1ccc2nc3ccc(NC(C)=O)cc3[n+](-c3ccccc3)c2c1 | 4% (active)
Cc1cc(N(CCNc2ccnc3cc(Cl)ccc23)Cc2cccs2)nc(Cl)n1 | -72.4% (active)
Cn1c([N+](=O)[O-])cnc1/C=C1\Oc2ccc(Br)cc2C1=O | -12% (active)
COc1cc(/C(=C2/O[C@@H]([C@H]3COC(C)(C)O3)[C@H]3OC(C)(C)O[C@@H]23)c2ccc3c(c2)OCO3)cc(OC)c1OC | 86.1%
O=C1c2cc3c(cc2-c2c1c1cc(F)c(F)cc1c(=O)n2CCCn1ccnc1)OCO3 | -15.4% (active)
N[C@@H]1CCN(C(=O)c2cc3cc(Cl)c(F)c(F)c3[nH]2)C1 | 97.7%
COc1ccc(/C=C/C(=O)/C=C(/C=C/c2ccc(OC)c(OC)c2OC)OB(F)F)c(OC)c1OC | 8.53% (active)
COc1ccc2nc(Cl)c(/C=C/C(=O)c3ccc(NC(=O)CSc4nnc(-c5ccc(Cl)c(Cl)c5)n4-c4ccccc4)cc3)cc2c1 | 73.1%
O=C1C2C(C(=O)N1CC[Se][Se]CCN1C(=O)C3C(C1=O)[C@H]1C=C[C@@H]3C1)[C@H]1C=C[C@@H]2C1 (stereo not given in full) | -54.7% (active)
Cc1nc2ccccc2c(=O)n1-c1cccc(OCc2cn(-c3cccc(O)c3)nn2)c1 | 101%
CC(O)Cc1c[nH]c(=O)[nH]c1=O (stereo not given) | 103%
COc1ccc(C(=O)N2CCN(C(=O)c3cc(OC)c(OC)c(OC)c3)CC2)cc1OCCCCOc1cc2c(cc1OC)C(=O)N1CCC[C@H]1C=N2 | 147%
COc1ccc(F)c(F)c1C(=O)c1cnc(NC2CCN(S(C)(=O)=O)CC2)nc1N | -32.2% (active)
COc1cc(C(=O)c2cc(C)c3[nH]c4ccc(O)cc4c3c2C)cc(OC)c1OC | -13.7% (active)
COc1ccc(C(=O)c2cc(OC)c(OC)c(OC)c2)cc1/C=C/C(=O)c1ccc(O)cc1 | 14.2%
CC(C)(C)n1cc(-c2ccnc(NCCNS(=O)(=O)c3ccc(Cl)cc3)c2)c(-c2cccc(O)c2)n1 | 39.4%
O=[N+]([O-])c1ccc(S(=O)(=O)N2CCN(c3ccnc4cc(Cl)ccc34)CC2)c([N+](=O)[O-])c1 | 75.7%
O=S(=O)(NCCNc1nccc(-c2c(-c3cccc(F)c3)nc3sccn23)n1)c1ccc(Br)cc1 | 90.5%

Compound | growth
CC1C(c2ccccc2)OCCN1C(=S)Nc1ccc(S(=O)(=O)N2CCCCC2)cc1 (stereo not given) | 89.1%
CCOC(=O)C1=NN(c2ccccc2)C2=NC(=O)/C(=C\c3cn(-c4ccccc4)nc3-c3cc4ccccc4o3)C(=O)N12 | 76.4%
CN1C(=O)N2CN3CCCN(C3)CN3C(=S)NC1C23 (stereo not given) | 99.8%
CCOC(=O)CC1C(CNC(=O)NC)OC(n2cnc3c(NC(=O)Nc4ccccc4)ncnc32)C1O[Si](C)(C)C(C)(C)C (stereo not given) | 44.5%
COc1ccc(Cl)cc1NC(=O)c1cc2c(n1C)-c1nc(NC(=O)C(C)C)sc1CC2 | 74.7%
O=Nc1ccc2ccccc2c1O | 74.3%
CCn1cc(C(=O)O)c(=O)c2cc(F)c(N3CCN(CC(=O)Nc4ccc(S(=O)(=O)Nc5nccc(C)n5)cc4)C(C)C3)c(F)c21 (stereo not given) | 115%
Nc1ccc(C(=O)Nc2cccc(C(=O)Nc3ccc4c(O)c(N=Nc5ccc(N=Nc6ccc(S(=O)(=O)O)cc6)cc5)c(S(=O)(=O)O)cc4c3)c2)cc1 | 89.1%
Cc1cc(C)c2nc(C)c(C)[n+]([O-])c2c1 | 85.7%
Nc1c(C(=O)c2ccccc2)sc2nc(-c3cccs3)cc(-c3cccs3)c12 | 22%
C/C(=N\NC(=O)C(C)SC(C)C(=O)N/N=C(\C)c1cccnc1)c1cccnc1 (stereo not given) | 77.1%
COc1cc(C(=O)n2nc(N)c3c(C)cc(C)nc32)cc(OC)c1OC | 21.6%
COc1ccc(/C(=C2\O[C@@H]([C@H](O)CO)[C@H]3OC(C)(C)O[C@@H]23)c2cc(OC)c(OC)c(OC)c2)cc1O | -2.8% (active)
CCN1C(=O)c2ccc3c4c(ccc(c24)C1=O)C(=O)N(CCCNCc1ccccc1OC)C3=O | -52.6% (active)
COc1ccc(/C=C2\COc3ccc(-c4ccccc4)cc3C2=O)cc1O | -34% (active)
COc1cc(-c2nn(C(=O)NS(=O)(=O)c3ccccc3)cc2-c2ccncc2)ccc1Cl | 98.1%
O=[N+]([O-])c1ccc(N/N=C/c2cccc3ccccc23)nc1 | 26.4%
COc1ccc(-c2nc3c(N)c(CO)c(C)nc3o2)cc1 | 98.3%
CCNC(=O)Nc1nc2ccc(Oc3ccnc(C(=O)NC)c3)cc2s1 | 94.7%
O=C(O)c1cn(C2CC2)c2cc(N3CCN(Cc4ccc5ccccc5c4O)CC3)c(F)cc2c1=O | 69.7%
